# Data published in PubChem BioAssay (Tox21).
# Results filed as inconclusive are left out. A number with no mark means an inactive call. The source made the active and inactive calls. Calls come from the whole dose curve.
# Molecular target: D(2) dopamine receptor (Homo sapiens) (UniProt P14416)
# Assay: Dopamine D2 receptor (DRD2) small molecule agonists, cell-based qHTS assay (AID 1963594); note: nearly all actives have a fitted effect of over 35% in size
# Conditions: HEK293-DRD2 cAMP HTRF, agonist mode, 30 min; series mostly up to 92.4 µM; activation: at the top concentration
# Procedure, shortened: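 HEK293 cells stably expressing human DRD2, pre-treated with PDE inhibitor Ro20-1724 (0.1 mM final) and compound 10 min at room temperature, then stimulated with NKH477 (200nM […]) for 30 min. cAMP read by HTRF (665/620 nm).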
# % is set by controls: 0 for no effect and ±100 for the full control effect; potency is the fitted concentration of half-maximal effect.
# Sequence of D(2) dopamine receptor (Homo sapiens) (P14416 whole entry, looked up): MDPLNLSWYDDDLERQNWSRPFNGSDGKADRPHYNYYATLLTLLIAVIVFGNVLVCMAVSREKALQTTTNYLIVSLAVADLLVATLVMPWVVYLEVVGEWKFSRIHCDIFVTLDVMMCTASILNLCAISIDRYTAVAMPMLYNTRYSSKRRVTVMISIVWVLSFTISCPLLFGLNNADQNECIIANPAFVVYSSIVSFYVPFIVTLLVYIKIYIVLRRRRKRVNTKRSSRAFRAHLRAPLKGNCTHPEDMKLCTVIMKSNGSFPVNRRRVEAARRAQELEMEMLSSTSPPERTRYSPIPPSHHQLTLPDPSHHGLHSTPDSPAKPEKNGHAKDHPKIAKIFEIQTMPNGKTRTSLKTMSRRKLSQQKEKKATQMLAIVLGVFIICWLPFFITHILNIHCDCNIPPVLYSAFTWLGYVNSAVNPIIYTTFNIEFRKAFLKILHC
SMILES,activation,Potency
CC(C)NCCCC1(C(N)=O)c2ccccc2-c2ccccc21,-1.85% [at 42.5 µM],–
CC(C(=O)O)c1cccc(Oc2ccccc2)c1 (stereo not drawn),17.3% [at 42.5 µM],–
CC(C)=CCC[C@@](C)(O)[C@H]1CC=C(C)CC1,-3.19% [at 42.5 µM],–
O=C(O)C[C@H](O)C[C@H](O)/C=C/c1c(C2CC2)nc2ccccc2c1-c1ccc(F)cc1,-0.0463% [at 19 µM],–
O=P(O)(O)OCC(O)CO (stereo not drawn),-23.7% [at 42.5 µM],–
Cc1ccc2c(Cl)cc(Cl)c(O)c2n1,19.9% [at 42.5 µM],–
CCC(=O)OC(=O)CC,1.35%,–
O=C1c2ccccc2C(=O)N1CO,2.43%,–
Cc1cccc([N+](=O)[O-])c1C(=O)O,5.27%,–
Nc1nc2c(ncn2COCCO)c(=O)[nH]1,-7% [at 42.5 µM],–
C[N+]1(CC2COC(c3ccccc3)(c3ccccc3)O2)CCCCC1 (stereo not drawn),-6.08% [at 19 µM],–
Cc1ncc(CO)c(C=O)c1O,-12.6% [at 42.5 µM],–
CC(C)c1ccc(C#N)cc1,-4.14%,–
CCOC(=O)[C@H](C)O,-3.81%,–
CO[C@@]1(NC(=O)CSCC#N)C(=O)N2C(C(=O)O)=C(CSc3nnnn3C)CS[C@@H]21,0.648% [at 42.5 µM],–
O=C(Nc1ccccc1)Nc1ccccc1,0.528%,–
O=C(O)c1ccc[n+]([O-])c1,-1.55% [at 42.5 µM],–

SMILES,activation,Potency
NC1CCN(c2nc3c(cc2F)c(=O)c(C(=O)O)cn3-c2ccc(F)cc2F)C1 (stereo not drawn),0.397% [at 42.5 µM],–
CCOc1cc([N+](=O)[O-])c(OCC)cc1N1CCOCC1,-10.1%,–
CO[C@@H]1[C@H](OC(=O)/C=C/C=C/C=C/C=C/C(=O)O)CC[C@]2(CO2)[C@H]1[C@@]1(C)O[C@@H]1CC=C(C)C,-0.372%,–
CN1C(=O)OC(C)(C)C1=O,-1.18%,–
FC(F)(F)c1ccc(Cl)cc1Cl,0.175%,–
O=C(CCC1CCN(Cc2ccccc2)CC1)c1ccc2c(c1)NCCCC2,-29.7% [at 42.5 µM],–
Cn1c(=O)[nH]c2ncn(C)c2c1=O,1.99%,–
Nc1nc(Cl)nc2c1ncn2[C@@H]1O[C@H](CO)[C@@H](O)[C@@H]1F,–,422 nM (active)
CC(C)(C)C1=CC(=O)C(C(C)(C)C)=CC1=O,0.0986% [at 42.5 µM],–
Cc1c(C(=O)NCCO)[n+](=O)c2ccccc2n1[O-],-13.2% [at 42.5 µM],–
C=CC(C)(CCC=C(C)C)OC(=O)C(C)C (stereo not drawn),-1.41%,–
CN1Cc2cc(C(=O)N3CCC(C4CCNCC4)CC3)ccc2N[C@@H](CC(=O)O)C1=O,5.49% [at 42.5 µM],–
[O-][n+]1cccc(CO)c1,-10.2% [at 42.5 µM],–
Cc1cc(C(=O)O)ccc1[N+](=O)[O-],2.29%,–
CC(C)=CCC/C(C)=C/C=N/O,-2.19%,–
CC(=O)c1c(C)cc(C(C)(C)C)cc1C,0.329%,–
